The values below come from PubChem BioAssay (NCATS).

Results filed as inconclusive are left out. Calls of active or inactive are those of the source. The call rests on the fitted dose curve; in most records, active means well fitted inhibition curve with a large enough effect; inconclusive means small, poorly fitted or top-dose-only effect; inactive means flat fitted curve, though single readings scatter.
On the % scale 0 is the no-effect control and ±100 the full control effect; potency means the concentration at half of the fitted maximal effect.

A short description of this test: P-glycoprotein substrates identified in KB-8-5-11 adenocarcinoma cell line, qHTS therapeutic library screen (AID 1346987). Further: nearly all actives have a fitted effect of over 65% in size. The note with it: KB-8-5-11 (P-gp overexpressing) viability, CellTiter-Glo, 72 h; series mostly up to 44.5 µM; activity change, negative = cytotoxicity: at the top concentration. The gist of the method: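 Compounds are pinned in dose-response onto KB-8-5-11 cells (500 cells/well, colchicine-free medium) and left 72 h at 37 degree C. CellTiter-Glo luminescence then yields AC50 values.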
In general terms: qHTS replaces the single test concentration by a dilution series.
`O=C(O)CNC(=O)CNC(=O)CNC(=O)CSC(=O)c1ccccc1`: the outcome was inactive.
As to `CC(C)(C)C(O)/C=C/c1ccc2c(c1)OCO2` (stereo not given), the “activity change, negative = cytotoxicity” value was -9.21% (inactive).
Consider `NC(N)=NCCCCN=C(N)N`, for which the “activity change, negative = cytotoxicity” value is 11.1% (inactive).
For the compound `Cc1cc2nc3ccc(=[N+](C)C)cc-3sc2cc1N`, the Potency is 6.51 µM (active).
As for `O=C(OCC1(COC(=O)c2cccnc2)CCCC(COC(=O)c2cccnc2)(COC(=O)c2cccnc2)C1O)c1cccnc1`, the “activity change, negative = cytotoxicity” value is -4.57% (inactive).
On to `O=C(Oc1ccccc1)c1cccc(C(=O)Oc2ccccc2)c1`, for which the “activity change, negative = cytotoxicity” value was -6.25% [at 93.4 µM] (inactive).
As for `O=C(Nc1ccc(Cl)cc1)Nc1ccc(Cl)c(Cl)c1`, the Potency was 6.51 µM (active).
Take `CC(=O)OCC(=O)Nc1cc(C#N)cc(NC(=O)COC(C)=O)c1Cl`: the compound was called inactive.
Take `CC(C(O)c1ccccc1)N(C)CCOC(c1ccccc1)c1ccccc1` (stereo not given): the Potency is 14.6 µM (active).
`O=C(CCCCC(=O)Nc1c(I)cc(I)c(C(=O)O)c1I)Nc1c(I)cc(I)c(C(=O)O)c1I`: the “activity change, negative = cytotoxicity” value was -0.372% (inactive).
As to `CCCCC(CC)COC(=O)c1ccccc1C(=O)O` (stereo not given), the “activity change, negative = cytotoxicity” value was 6.76% [at 93.4 µM] (inactive).
Take `CC(C)(C)C(=O)OCOC(=O)C1N2C(=O)CC2S(=O)(=O)C1(C)C` (stereo not given): the “activity change, negative = cytotoxicity” value is -12.1% (inactive).
Still for that read-out and setting: then `CC[N+](CC)(CC)CCOC(=O)C(C1CCCC1)C1CCCC1`, with -3.14% (inactive); and `CC(=O)N(CC(O)CO)c1c(I)c(C(=O)NCCO)c(I)c(C(=O)NCC(O)CO)c1I` (stereo not given), with 12.4% (inactive).
As to `CO[C@@H]1[C@@H](OC)[C@H](C)[C@@](O)(CC(=O)O)O[C@H]1[C@H](C)[C@H]1O[C@@]2(CC[C@@](C)([C@H]3CC[C@@](C)([C@@H]4O[C@@H]([C@H]5O[C@](C)(O)[C@H](C)C[C@@H]5C)C[C@@H]4OC4C[C@H](OC)[C@@H](OC)[C@H](C)O4)O3)O2)C[C@H](O)[C@H]1C` (stereo not given in full), the Potency is 8.2 µM (active).
